# HP1b binding inh = HTS for Inhibitors of HP1-beta Chromodomain Interactions with Methylated Histone Tails; Chromobox protein homolog 1 (Homo sapiens), P83916; AlphaScreen HP1-beta / biotin-H3K9me3 peptide binding; Potency, µM (series often up to 114 µM), most hits filed as inhibitors; 390,000 compounds, 0.56% hits; AID 540317, 2011; note: nearly all actives have a fitted effect of over 70% in size
#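 HP1-beta protein (50 nM final) preincubated 30 min at room temperature with biotinylated H3(1-18)K9me3 peptide (50 nM) in PBS pH 7.4, 0.01% Tween-20, then compound added for 30 min. AlphaScreen streptavidin donor/nickel chelate acceptor beads (10 ug/mL final), 30 min dark, luminescence read.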
# BAZ2B inh = qHTS Assay for Inhibitors of BAZ2B. Bromodomain adjacent to zinc finger domain protein 2B (Homo sapiens), Q9UIF8. AlphaScreen BAZ2B-H3K14Ac peptide displacement. Potency, µM (titrated, usually from 114 µM), most hits filed as inhibitors. 360,000 compounds, 4.4% hits; note: nearly all actives have a fitted effect of over 60% in size
#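 Complex of BAZ2B and biotin-H3K14Ac (50 nM apiece) forms over 30 min at RT, then faces library compounds up to 110 uM for another 30 min; AlphaScreen beads added, 20 min dark incubation, luminescence read.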
# ALOX12 inh = Primary qHTS assay for inhibitors of human arachidonate 12S-lipoxygenase (ALOX12): Round 2 | 580,000 compounds, 1.1% hits | Polyunsaturated fatty acid lipoxygenase ALOX12 (Homo sapiens), P18054 | Potency, µM (highest dose often 108 µM), actives largely listed as inhibitors | AID 1671190, 2021 | purified 12hLO, xylenol orange hydroperoxide absorbance
# Target sequence (P18054 whole entry, looked up): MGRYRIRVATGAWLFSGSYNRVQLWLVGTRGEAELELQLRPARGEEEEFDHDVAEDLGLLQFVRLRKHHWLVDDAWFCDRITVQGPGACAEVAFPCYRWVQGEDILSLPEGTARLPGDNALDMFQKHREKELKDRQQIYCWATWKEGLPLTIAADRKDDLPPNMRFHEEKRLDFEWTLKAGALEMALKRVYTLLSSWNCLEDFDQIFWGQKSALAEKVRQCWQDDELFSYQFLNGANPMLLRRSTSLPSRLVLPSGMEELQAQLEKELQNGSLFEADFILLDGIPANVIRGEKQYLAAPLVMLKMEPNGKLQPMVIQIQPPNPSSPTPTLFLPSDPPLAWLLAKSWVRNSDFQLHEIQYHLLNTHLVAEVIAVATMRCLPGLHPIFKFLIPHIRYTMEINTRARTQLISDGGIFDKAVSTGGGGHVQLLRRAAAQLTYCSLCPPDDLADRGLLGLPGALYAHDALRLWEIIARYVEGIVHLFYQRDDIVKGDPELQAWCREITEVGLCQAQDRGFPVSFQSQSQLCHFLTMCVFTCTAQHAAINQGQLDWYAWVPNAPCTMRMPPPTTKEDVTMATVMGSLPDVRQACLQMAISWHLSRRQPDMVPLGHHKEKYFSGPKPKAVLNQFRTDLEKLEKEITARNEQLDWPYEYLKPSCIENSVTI
#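 Purified human 12hLO at 150 nM in 25 mM Hepes, 0.01% Triton X-100, pH 7.0, preincubated 15 min at room temperature with compound. Reaction started with 40 uM arachidonic acid, 30 min at room temperature. Hydroperoxide measured by Fe-xylenol orange, 573/405 nm absorbance ratio.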
# PLK1 PBD inh = qHTS for Inhibitors of PLK1-PDB (polo-like kinase 1 - polo-box domain): Primary Screen; Plk1 PBD binding of FITC phosphopeptide, fluorescence polarization; AID 720504, 2013; 360,000 compounds, 2.8% hits; Potency, µM, usual class: inhibitors; note: series mostly up to about 57 µM; nearly all actives have a fitted effect of over 65% in size
# G9a inh = qHTS Assay for Inhibitors of Histone Lysine Methyltransferase G9a; Potency, µM (top dose mostly 102 µM), usual class: inhibitors; 350,000 compounds, 8.8% hits; G9a H3K9 monomethylation, AlphaScreen, 2 h; AID 504332, 2011; Histone-lysine N-methyltransferase EHMT2 (Homo sapiens), Q96KQ7; note: nearly all actives have a fitted effect of over 75% in size
#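 Readings reflect AlphaScreen signal from monomethyl-H3K9 antibody detection. HMT at 20 nM; substrate b-H3K9 500 nM; cofactor SAM 20 uM; 2 h RT reaction; compounds tested as titrations in qHTS with 15 min preincubation.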
# JMJD2A Tudor inh = qHTS Assay for Inhibitors of JMJD2A-Tudor Domain; Lysine-specific demethylase 4A (Homo sapiens), O75164; AlphaScreen JMJD2A-Tudor / H3K4me3 peptide binding; Potency, µM (titrated, usually from 114 µM), most hits filed as inhibitors; 390,000 compounds, 4.4% hits; AID 504339, 2011; note: nearly all actives have a fitted effect of over 50% in size
# Hits are given with their value; - = inactive; ? = inconclusive; . = not tested or not shown; ! = a repeat was not active; [ ] = another dose, or the depositor's remark. Compounds with a hit are over-represented: about 9% of the library has one in this group of screens. Calls come from the whole dose curve; as a rule, active = well fitted curve in the direction sought with a large enough effect; inconclusive = small, poorly fitted or top-dose-only effect, or another doubt; inactive = no such curve, though single readings can be large; an effect the other way counts as inactive or inconclusive.
SMILES,HP1b binding inh,BAZ2B inh,ALOX12 inh,PLK1 PBD inh,G9a inh,JMJD2A Tudor inh
S=c1[nH]nc(Nc2cccc(Cl)c2)s1,-,-,?,-,1.4µM,-
Cc1ccc(NC(=O)c2ccc(Cn3cc(Cl)cn3)o2)c(C)c1,.,-,-,.,.,.
O=S(=O)(Nc1cccc2cccnc12)c1ccccc1O,.,.,.,.,.,32µM
COc1cccc(NC2=C(NCCO)C(=O)c3ccccc3C2=O)c1,?,35.5µM,-,-,-[0.501 µM],50.1µM
O=C(NCC1CCCO1)c1cccc(N2CCCC2=O)c1 (stereo not given),-,-,-,-,?,-
O=C(Nc1ccc(Br)c2ccccc12)c1ccc2ccccc2c1O,?,28µM,-,?,28µM,?
FC(F)(F)c1cccc(N2Cc3ccccc3C2)c1,-,-,-,-,-[0.0925 µM],-
COC(=O)c1ccccc1N1C(=O)C2C(C1=O)C1C=CC2C12CC2 (stereo not given),-,-,-,-,-[12.7 µM],-
CCOC(=O)c1c(/N=C/c2ccccc2O)sc2c1CCC2,-,-,?,?,71µM,-
Cc1ccc(NC(=O)c2cc(N(C)C)ccc2[P+](=O)O)cc1,-,?,?,-,28µM,?
Cc1ccc(C(=O)NCC(=O)NCC(=O)OCc2ccc(Cl)cc2)cc1,-,-,-,-,-,-
CCCC(=O)NC(NC(=S)Nc1ccc(S(N)(=O)=O)cc1)C(Cl)(Cl)Cl (stereo not given),-,-,-,-,45µM,-
O=C(NCCc1nc2ccccc2n1CCCOc1ccc2ccccc2c1)C1CCCCC1,-,.,.,.,.,-
COc1ccc(C(=O)NCCNc2ncc(C(F)(F)F)cc2Cl)cc1[N+](=O)[O-],-,-,-,-,-,-
CC(C)(C)C(=O)NCCNC(=O)c1nc2ccccc2c(=O)[nH]1,.,.,-,.,.,.
CCN(C(=O)c1ccc2c(c1)OCO2)C1CCS(=O)(=O)C1 (stereo not given),-,-,-,-,-,-
Clc1ccc(N2CCN(c3ncnc4c3oc3ccccc34)CC2)cc1,-,-,-,-,-,-
O=C1C2C3C=CC(CO)(O3)C2C(=O)N1c1ccc(-c2ccccc2)cc1 (stereo not given),.,-,.,.,1µM,.
CC(C)OC(=O)CSc1nnc(-c2ccco2)n1N,-,-,-,-,-[12.7 µM],-
Cc1ccc(NC(=O)COc2coc(CN3CCc4ccccc43)cc2=O)cc1Cl,-,50µM,?,-,-,45µM
O=C(c1ccc(OC2CCN(Cc3cccc(OCCO)c3)CC2)cc1)N1CCCC1,-,-,-,-,.,-
CC(C)c1ccc(-c2csc(NC(=O)COCc3nc4ccccc4c(=O)[nH]3)n2)cc1,.,.,-,.,.,.
CC(=Nc1ccc(C)cc1)c1sc2ccccc2c1O,-,?,-,-,?,?
S=C(Nc1ccccc1)c1nc2ccccc2s1,?,-,-,-,?,40µM
CC1CCC(NC(=O)COc2ccc(C(=O)c3ccccc3)cc2)CC1 (stereo not given),-,-,-,-,-,-
SMILES,HP1b binding inh,BAZ2B inh,ALOX12 inh,PLK1 PBD inh,G9a inh,JMJD2A Tudor inh
CCOc1ccc2nc(NCCNC(=O)C3CC3)c(C)cc2c1,-,-,-,?,79.4µM,-
Cc1ccc(O)c(C2=NNC(O)(C(F)(F)F)C2)c1 (stereo not given),-,-,-,-,56µM,-
CCOc1ccc(NC(=O)c2sc3nc(N4CCOCC4)c4c(c3c2N)CCCC4)cc1,-,-,-,30µM,?,-
COc1ccc(N2CCN(S(=O)(=O)c3c[nH]c(=O)[nH]c3=O)CC2)cc1,-,-,-,-,?,-
O=C1CCN(C(=O)c2ccc(Cl)cc2)N1,-,56µM,-,-,13µM,89µM
C[C@@H]1C[C@@H]2[C@H]3CCC4=CC(=O)C=C[C@]4(C)[C@]3(F)[C@@H](O)C[C@@]2(C)[C@@]1(O)C(=O)CO,.,.,-,.,.,.
CCc1ccc(C(=O)c2cn(CC(=O)Nc3ccc(OC)cc3)c3cc4c(cc3c2=O)OCCO4)cc1,-,-,-,.,-,-
COc1cccc(/C=C2\SC(=S)N(CCC(=O)NCCc3ccc(O)cc3)C2=O)c1,-,-,-,-,-,-
CCCOc1ccc(C(=O)CCC(=O)Nc2ccc(N3CCN(C)CC3)cc2)cc1,-,50µM,-,-,?,56µM
N[C@@H](Cc1c[nH]c2ccccc12)C(=O)O,.,50.1µM,.,.,8.44µM!,.
CC1CCN(c2nc(-c3ccco3)c3c(c2C#N)CC(C)(C)OC3)CC1,-,-,?,?,?,-
CCOC(=O)NCc1ccc2[nH]c(C)cc2c1,-,-,-,-,?,?
COc1ccc(CNCCc2ccc(Cl)cc2)cc1OCc1ccccc1,?,56µM,.,-,10µM,40µM
CC1CCCN(S(=O)(=O)c2ccc(-c3nc(C#N)c(NCCc4ccccc4)o3)cc2)C1 (stereo not given),.,.,-,.,.,.
COC(=O)Nc1ccc(S(=O)(=O)NCc2ccccn2)cc1,-,-,-,-,-,5.62µM
COCCCn1c(=N)c(C(N)=S)cc2c(=O)n3cccc(C)c3nc21,-,.,?,-,.,-
CSc1ccc(CN2CCCN(C)CC2)cc1,?,56µM,?,-,10µM,13µM
COC(=O)CCC(=O)NC(=S)Nc1sc(C)c(C)c1C(N)=O,-,-,-,-,8.91µM,-
C=CCOC(=O)C1=C(C)NC(SCC(N)=O)=C(C#N)C1c1cccs1 (stereo not given),-,-,-,-,-,-
COc1ccc(Cl)cc1NC(=O)c1ccc2c(SCC(=O)O)c3c(nc2c1)CCCC3,?,-,-,-,50µM,-
COc1ccccc1NC(=O)c1nc(S(=O)(=O)Cc2ccccc2)ncc1Cl,-,-,-,?,18µM,-
Cn1cc(CN[C@H]2[C@H](O)[C@H](O)C[C@@H]2c2cccnc2)c2ccccc21,.,.,45µM,.,.,.
C/C(=N\O)C(=O)NCC1CCNCC1,-,-,-,27µM,?,-[11.4 µM]
CCCn1nnnc1NC(=O)c1cccs1,?,?,-,-,35µM,?
CCC(C)NC(=S)N1CCN(C)CC1 (stereo not given),?,-,?,-,40µM,?
SMILES,HP1b binding inh,BAZ2B inh,ALOX12 inh,PLK1 PBD inh,G9a inh,JMJD2A Tudor inh
CSCCC(NC(=O)CCC(=O)OCC(=O)[C@@]1(O)CCC2[C@@H]3CCC4=CC(=O)C=C[C@]4(C)C3[C@@H](O)C[C@@]21C)C(=O)O (stereo not given in full),-,-,-,-,-,-
CC(=Nc1ccccc1)C1=C(O)CSC1=O,-,?,-,-,50µM,-
COc1ccccc1C1NC=C([N+](=O)[O-])C=C1[N+](=O)[O-] (stereo not given),?,44.7µM,?,?,3.55µM,?
CC(C)Sc1nsc2nc(=O)c(/C=C3\C=Nc4ccccc43)c(N)n12,-,.,-,27µM,-,?
Cc1ccsc1CN1CCn2c(nnc2[C@@H]2C[C@@H](O)CN2Cc2cccnc2)C1,.,.,-,.,.,.
COc1ccc(-c2cc(=O)n(-c3ccc([N+](=O)[O-])cc3)[nH]2)cc1,?,40µM,?,-,10µM,56µM
Cc1nc(N2CCN(C)CC2)c2cc(-c3ccccc3)sc2n1,-,-,-,-,50µM,-
Cc1ccc(NS(=O)(=O)c2cc(C(=O)N3CCN(CCO)CC3)ccc2C)cc1,-,50µM,-,-,2µM,79µM
O=C1CC(c2ccc(F)cc2)c2c(n3c(nc4ccccc43)[nH]c2=O)N1 (stereo not given),-,-,-,.,-,-
